Measurements as given in PubChem BioAssay (Tox21).
Results filed as inconclusive are left out. Calls of active or inactive are those of the source. Unless noted, the call rests on the fitted dose curve; in most records, active means well fitted curve in the direction sought with a large enough effect in the repeat runs; inconclusive means weak or mixed curves; inactive means no such curve, though single readings can be large; an effect the other way counts as inactive or inconclusive.

Assays:
[1] = qHTS assay to identify small molecule antagonists of the androgen receptor (AR) signaling pathway using the MDA cell line in the presence of 0.5 nM R1881 - cell viability counter screen (AID 1259242); further: nearly all actives have a fitted effect of over 45% in size
Procedure, shortened: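 Cells seeded at 3,000/well and allowed 5 hr at 37C, 0% CO2 before compound transfer and R1881 (0.5 nM final) addition; 16 hr later, live-cell protease fluorescence indicated cytotoxicity.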

[2] = qHTS assay to identify small molecule phospholipidosis (PLD) inducers (AID 1259344; active means well fitted curve in the direction sought with a large enough effect; an effect the other way counts as inactive or inconclusive)
Procedure, shortened: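 Accumulated phospholipid, stained red by LipidTOX during 24 h compound treatment of HepG2 cells at 37 C, is quantified from images as pit number and intensity, normalised per cell using Hoechst-stained nuclei.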

[3] = qHTS assay to identify small molecule HDAC inhibitors (AID 1259364);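 further: wild-type HCT-116 cells with endogenous class I/II HDAC activity; top concentration of the series differs between compounds; nearly all actives have a fitted effect of over 45% in size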
Procedure, shortened: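 HCT-116 wt cells, 1,500/well, overnight attach. Compounds (DMSO) 2 h, 37 °C. HDAC-Glo I/II, 30 min RT. Luminescence.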

[4] = qHTS assay to identify small molecule HDAC inhibitors - cell viability counter screen (AID 1259365); further: series mostly up to about 92 µM; nearly all actives have a fitted effect of over 50% in size
Procedure, shortened: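 Luminescence from CellTiter-Glo, developed 30min at room temperature, reports viability of wild-type HCT-116 cells treated 2hr with compounds at 37 C and 5% CO2 after overnight plating.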

[5] = qHTS assay to identify small molecule agonists of the sonic hedgehog signaling (Shh) pathway - cell viability counter screen (AID 1259366); further: nearly all actives have a fitted effect of over 50% in size
Procedure, shortened: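 Cytotoxicity counter screen run in the same wells as the Shh reporter assay. NIH/3T3 cells carrying a Gli1 response element–driven luciferase were treated with DMSO-dissolved compounds for 24hr, and live-cell protease activity was measured with CellTiter-Fluor.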

[6] = qHTS assay to identify small molecule antagonists of the sonic hedgehog signaling (Shh) pathway - cell viability counter screen (AID 1259367); further: nearly all actives have a fitted effect of over 55% in size
Procedure, shortened: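 CellTiter-Fluor signal in conditioned medium-stimulated 3T3 Gli1-Luc cells, 23 hr compound exposure, 37C.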

[7] = qHTS assay to identify small molecule agonists of the sonic hedgehog signaling (Shh) pathway (AID 1259368; calls by dose curve;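 further: NIH/3T3-derived 3T3Gli1-Luc cells carrying a stable Gli1-driven firefly luciferase reporter; series mostly up to about 92 µM; nearly all actives have a fitted effect of over 15% in size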)
Procedure, shortened: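 Following a 24 hr incubation with DMSO-dissolved compounds at 37 C, 5% CO2, Gli1-Luc NIH/3T3-derived cells received luciferase reagent for 30 min at room temperature prior to luminescence measurement.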

[8] = qHTS assay to identify small molecule antagonists of the sonic hedgehog signaling (Shh) pathway (AID 1259369; calls by dose curve; further: nearly all actives have a fitted effect of over 45% in size; further: potency means the concentration at half of the fitted maximal effect)
Procedure, shortened: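 Read-out is luminescence from a firefly luciferase gene controlled by the Gli1 response element, in 3T3Gli1-Luc cells pre-incubated 4hr then exposed to compounds and conditioned medium for 24hr.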

[9] = molecular target: Estrogen receptor beta (Homo sapiens) (UniProt Q92731); experiment: qHTS assay to identify small molecule agonists of the estrogen receptor beta (ER-beta) signaling pathway (AID 1259377; active means well fitted activation curve with a large enough effect in the signal ratio in the repeat runs, not every such curve was filed as active; the % refers to the signal ratio)
Procedure, shortened: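 HEK293T ER-beta-UAS-bla; 2% charcoal-stripped FBS; cells pre-incubated 6 hr, compound 16 hr, 37C/5% CO2; LiveBLAzer B/G FRET substrate 2 h RT; fluorescence intensity read.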

[10] = molecular target: Estrogen receptor beta (Homo sapiens) (UniProt Q92731); experiment: qHTS assay to identify small molecule antagonists of the estrogen receptor beta (ER-beta) signaling pathway (AID 1259378; active means well fitted inhibition curve with a large enough effect in the signal ratio in the repeat runs, not every such curve was filed as active; the % refers to the signal ratio)
Procedure, shortened: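 Antagonist mode: compounds added to beta-lactamase reporter HEK293T ER-beta-UAS cells stimulated with E2 (1nM final), 16 hr at 37C. LiveBLAzer B/G FRET substrate, 2 hours room temperature, fluorescence read-out.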

[11] = qHTS assay to identify small molecule agonists of the androgen receptor (AR) signaling pathway in the presence of an antagonist - cell viability counter screen (AID 1259379);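 further: MDA-kb2 human breast cancer cells carrying an MMTV luciferase reporter; series mostly up to about 92 µM; nearly all actives have a fitted effect of over 25% in size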
Procedure, shortened: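 Each compound was tested at 15 concentrations on MDA-kb2 cells in the presence of 3.0uM nilutamide. Viability was measured by CellTiter-Fluor fluorescence after a 16 hr incubation at 37C in a CO2-free atmosphere.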

[12] = qHTS assay to identify small molecule agonists of the estrogen receptor beta (ER-beta) signaling pathway - cell viability counter screen (AID 1259380); further: nearly all actives have a fitted effect of over 30% in size; further: potency means the concentration at half of the fitted maximal effect
Procedure, shortened: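 Compounds dissolved in DMSO were pin-transferred onto ER-beta-UAS-bla HEK293T cells that had settled 6 hr, and exposure ran 16 hr at 37C. Following the reporter read, CellTiter-Glo luminescence after 30 min at room temperature indicated cytotoxicity.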

[13] = qHTS assay to identify small molecule antagonists of the estrogen receptor beta (ER-beta) signaling pathway - cell viability counter screen (AID 1259382); further: nearly all actives have a fitted effect of over 55% in size; further: potency means the concentration at half of the fitted maximal effect;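 on activity change, negative = cytotoxicity: HEK293T cells carrying ER-beta-UAS-bla reporter stimulated with estradiol; series mostly up to about 92 µM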
Procedure, shortened: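 CellTiter-Glo ATP luminescence measured after the LiveBLAzer read in the same wells; ER-beta-UAS-bla HEK293T cells, 16 hr compound treatment with 1nM 17-beta-estradiol agonist at 37C, 5% CO2.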

[14] = qHTS assay to identify small molecule agonists of the estrogen receptor alpha (ER-alpha) signaling pathway in the presence of an antagonist - cell viability counter screen (AID 1259386);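 further: series mostly up to about 92 µM; cells exposed to compounds for 22 h at 37 °C before the viability read; nearly all actives have a fitted effect of over 30% in size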
Procedure, shortened: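 Using estrogen-depleted VM7Luc4E2 cells, the 15-concentration compound series was applied together with 10.0nM ICI-182,780 and incubated 22hr at 37C/5% CO2. Cell viability was then scored by CellTiter-Fluor.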

[15] = molecular target: Estrogen receptor (Homo sapiens) (UniProt P03372); experiment: qHTS assay to identify small molecule agonists of the estrogen receptor alpha (ER-alpha) signaling pathway in the presence of an antagonist (AID 1259383; calls by dose curve; further: top concentration of the series differs between compounds; nearly all actives have a fitted effect of over 15% in size)
Procedure, shortened: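 Luminescent ERE-luciferase reporter, VM7Luc4E2 cells (endogenous ER-alpha); 10.0nM ICI-182,780 final; 15-point compound titration; 22hr at 37C; ONE-Glo, 30min RT.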

[16] = qHTS assay to identify small molecule agonists or antagonists of the thyroid stimulating hormone receptor (TSHR) signaling pathway - wild type cell line counter screen (AID 1259384; calls by dose curve; further: potency means the concentration at half of the fitted maximal effect)
Procedure, shortened: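 Counter screen in untransfected Hek293: compounds (15-point titration, triplicate) plus phosphodiesterase inhibitor Ro20-1724 added after 18 h plating; 30 min RT. Intracellular cAMP via competitive d2/cryptate immunoassay, 1 h incubation.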

[17] = molecular target: Thyrotropin receptor (Homo sapiens) (UniProt P16473); experiment: qHTS assay to identify small molecule antagonists of the thyroid stimulating hormone receptor (TSHR) signaling pathway (AID 1259385; calls by dose curve; further: nearly all actives have a fitted effect of over 20% in size)
Procedure, shortened: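 Antagonist mode: compound-treated TSHR-expressing HEK293 cells were stimulated with 1.5 ng/mL TSH (final) in presence of Ro20-1724 for 30 min at RT. HTRF cAMP detection after 1 h; each compound tested at 15 concentrations, triplicate.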

[18] = molecular target: Estrogen receptor (Homo sapiens) (UniProt P03372); experiment: qHTS assay to identify small molecule antagonists of the estrogen receptor alpha (ER-alpha) signaling pathway using the BG1 cell line in the presence of 0.1 nM 17-beta-estradiol (AID 1259244); further: nearly all actives have a fitted effect of over 50% in size
Procedure, shortened: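 Luciferase signal from VM7Luc4E2 ERE-reporter cells, co-dosed with test compound and 0.1 nM final 17beta-estradiol for 22 h, read with ONE-Glo.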
On the % scale 0 is the no-effect control and ±100 the full control effect.

Thyrotropin receptor (Homo sapiens), sequence (P16473 whole entry, looked up): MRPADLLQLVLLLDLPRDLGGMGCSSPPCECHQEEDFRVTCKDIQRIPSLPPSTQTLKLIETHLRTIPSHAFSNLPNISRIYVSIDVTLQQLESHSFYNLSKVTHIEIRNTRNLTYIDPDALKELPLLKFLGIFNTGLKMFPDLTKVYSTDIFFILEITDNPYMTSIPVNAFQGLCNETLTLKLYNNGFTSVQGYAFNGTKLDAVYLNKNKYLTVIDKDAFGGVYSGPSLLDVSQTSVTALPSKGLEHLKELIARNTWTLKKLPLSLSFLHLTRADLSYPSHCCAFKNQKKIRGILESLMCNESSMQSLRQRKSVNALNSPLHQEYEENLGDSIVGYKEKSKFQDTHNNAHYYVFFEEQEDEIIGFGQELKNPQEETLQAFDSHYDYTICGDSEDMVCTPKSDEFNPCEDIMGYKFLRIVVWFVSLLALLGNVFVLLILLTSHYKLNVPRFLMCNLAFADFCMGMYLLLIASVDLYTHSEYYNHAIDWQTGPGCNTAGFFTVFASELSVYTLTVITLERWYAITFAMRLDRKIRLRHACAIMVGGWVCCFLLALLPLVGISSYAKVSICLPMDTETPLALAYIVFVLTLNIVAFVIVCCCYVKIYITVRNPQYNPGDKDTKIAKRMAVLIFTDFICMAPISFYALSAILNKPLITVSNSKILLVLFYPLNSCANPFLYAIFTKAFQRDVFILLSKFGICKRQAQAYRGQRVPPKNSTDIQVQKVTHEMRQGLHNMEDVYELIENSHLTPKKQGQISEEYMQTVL
Estrogen receptor (Homo sapiens), sequence (P03372 whole entry, looked up): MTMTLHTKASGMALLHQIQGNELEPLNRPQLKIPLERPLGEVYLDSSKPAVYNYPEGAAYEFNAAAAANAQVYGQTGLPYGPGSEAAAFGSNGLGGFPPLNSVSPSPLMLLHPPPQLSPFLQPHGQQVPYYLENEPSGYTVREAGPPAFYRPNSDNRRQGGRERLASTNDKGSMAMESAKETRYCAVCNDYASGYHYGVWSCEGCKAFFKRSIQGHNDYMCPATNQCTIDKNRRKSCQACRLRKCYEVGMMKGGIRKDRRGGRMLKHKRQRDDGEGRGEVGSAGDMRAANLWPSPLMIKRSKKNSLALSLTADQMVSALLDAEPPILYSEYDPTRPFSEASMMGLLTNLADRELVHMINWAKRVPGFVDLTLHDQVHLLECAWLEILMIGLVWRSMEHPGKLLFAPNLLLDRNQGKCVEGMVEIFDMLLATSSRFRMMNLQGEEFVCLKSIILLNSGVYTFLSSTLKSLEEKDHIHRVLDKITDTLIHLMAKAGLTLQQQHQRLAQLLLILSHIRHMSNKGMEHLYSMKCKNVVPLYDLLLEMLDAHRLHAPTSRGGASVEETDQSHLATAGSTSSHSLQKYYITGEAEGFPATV
Estrogen receptor beta (Homo sapiens), sequence (Q92731 whole entry, looked up): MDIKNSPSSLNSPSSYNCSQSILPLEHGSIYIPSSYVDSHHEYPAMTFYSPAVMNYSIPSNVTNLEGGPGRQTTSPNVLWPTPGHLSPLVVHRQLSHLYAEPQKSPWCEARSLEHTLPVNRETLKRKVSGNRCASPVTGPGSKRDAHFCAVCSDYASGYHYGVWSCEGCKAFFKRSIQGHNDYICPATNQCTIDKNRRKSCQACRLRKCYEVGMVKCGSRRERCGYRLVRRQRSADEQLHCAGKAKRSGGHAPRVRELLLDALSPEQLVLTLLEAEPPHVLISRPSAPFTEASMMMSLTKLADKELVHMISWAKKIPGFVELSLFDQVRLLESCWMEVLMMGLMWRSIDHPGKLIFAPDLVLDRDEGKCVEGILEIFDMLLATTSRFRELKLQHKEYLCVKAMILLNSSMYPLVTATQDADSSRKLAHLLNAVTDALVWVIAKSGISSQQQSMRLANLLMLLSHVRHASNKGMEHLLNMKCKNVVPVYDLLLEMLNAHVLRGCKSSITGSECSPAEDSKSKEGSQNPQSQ

CCn1cc(C(=O)O)c(=O)c2cnc(N3CCNCC3)nc21
inactive: Potency [1] | Potency [2] | Potency [3] | Potency [4] | Potency [5] | Potency [6] | outcome [7] | Potency [8] | Potency [9] | Potency [10] | Potency [11] | Potency [12] | Potency [13] | Potency [14]

CCN(CC)CCNC(=O)c1cc(Br)c(N)cc1OC
inactive: Potency [1] | Potency [2] | Potency [3] | Potency [4] | Potency [5] | Potency [6] | outcome [7] | Potency [8] | Potency [9] | Potency [10] | Potency [11] | Potency [12] | Potency [13] | Potency [15] | Potency [16] | Potency [17] | Potency [14]

Cc1ccc(C(=O)Oc2ccc(C(O)CNC(C)(C)C)cc2OC(=O)c2ccc(C)cc2)cc1 (stereo unspecified)
active: Potency [12] 26.6 µM | Potency [16] 0.0362 µM
inactive: Potency [1] | Potency [18] | Potency [3] | Potency [4] | Potency [6] | outcome [7] | Potency [8] | Potency [9] | Potency [15] | Potency [17] | Potency [14]

CCNc1cc(O)ccc1C
inactive: Potency [1] | Potency [18] | Potency [3] | Potency [4] | outcome [7] | Potency [10] | Potency [11] | Potency [12] | Potency [13] | Potency [15] | Potency [16] | Potency [14]

O=C(Nc1ccc(S(=O)(=O)N2CCOCC2)cc1)c1cc(Cl)ccc1NS(=O)(=O)c1ccc(Cl)s1
active: Potency [8] 26.6 µM
inactive: Potency [1] | Potency [2] | Potency [3] | Potency [4] | Potency [5] | Potency [6] | outcome [7] | Potency [11] | Potency [15] | Potency [16] | Potency [17] | Potency [14]

CC1=CC[C@H](C(C)C)C=C1
inactive: Potency [1] | Potency [18] | Potency [3] | Potency [4] | Potency [5] | Potency [6] | outcome [7] | Potency [11] | Potency [13] | Potency [15] | Potency [14]

CCCCCCCCCCCCCCOS(=O)(=O)O
active: Potency [12] 30.6 µM | Potency [13] 61.1 µM
inactive: Potency [1] | Potency [18] | Potency [3] | Potency [4] | Potency [5] | Potency [6] | Potency [8] | Potency [9] | Potency [11] | Potency [15] | Potency [16] | Potency [14]

Cc1[nH]c(C)c(Cl)c(=O)c1Cl
inactive: viability change, negative = cytotoxic [1] 1.2% [at 19 µM] | Potency [2] | activity change, negative = inhibition [3] 7.15% [at 19 µM] | activity change, negative = cytotoxicity [4] 8.49% [at 19 µM] | viability change, negative = cytotoxic [5] 6.9% [at 19 µM] | viability change, negative = cytotoxic [6] 1.87% [at 19 µM] | activity change [7] -0.115% [at 18.9 µM] | activity change, negative = inhibition [8] 33.7% [at 19 µM] | activation [9] 0.451% [at 19 µM] | activity, negative = inhibition [10] 9.97% [at 19 µM] | activity change, negative = cytotoxicity [11] 0.0878% [at 19 µM] | activity change, negative = cytotoxicity [12] 2.64% [at 19 µM] | activity change, negative = cytotoxicity [13] 0.273% [at 19 µM] | Potency [15] | cAMP activity change [16] 6.03% [at 18.9 µM, active compounds read high] | activity change, negative = inhibition [17] 4.84% [at 19 µM] | activity change, negative = cytotoxicity [14] -1.35% [at 19 µM]
